In PubChem BioAssay AID1347044 (National Center for Advancing Translational Sciences (NCATS), 2019):
The whole screen tested about 1,400 compounds, of which about 1,100 (79%) were called active. Inconclusive results (about 20%) are left out. So high a share suggests a set chosen from earlier hits. These entries were drawn from the full list. Values without a mark were called inactive. Calls follow the shape of the full dose curve.

Target: Atrial natriuretic peptide receptor 1 (Homo sapiens) (UniProt P16066)
Assay: Natriuretic polypeptide receptor (hNpr1) antagonism - Confirmation; also: nearly all actives have a fitted effect of over 70% in size
Settings: HEK293 hNpr1 cGMP GloSensor luminescence, ANP-stimulated; series mostly up to 57.6 µM; activity change, negative = inhibition: at the top concentration
In short: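 Compound (30 min, room temperature) preceded stimulation with hNppA peptide at 0.1 nM final for 20 min. Cells were HEK293 carrying hNpr1 plus GloSensor pGS-40F cGMP biosensor, pre-equilibrated 2 h with 2% substrate; cGMP was followed as luminescence pre- and post-agonist.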
Potency is read from the fitted curve at half-maximal effect.

Atrial natriuretic peptide receptor 1 (Homo sapiens), sequence (P16066 whole entry, looked up): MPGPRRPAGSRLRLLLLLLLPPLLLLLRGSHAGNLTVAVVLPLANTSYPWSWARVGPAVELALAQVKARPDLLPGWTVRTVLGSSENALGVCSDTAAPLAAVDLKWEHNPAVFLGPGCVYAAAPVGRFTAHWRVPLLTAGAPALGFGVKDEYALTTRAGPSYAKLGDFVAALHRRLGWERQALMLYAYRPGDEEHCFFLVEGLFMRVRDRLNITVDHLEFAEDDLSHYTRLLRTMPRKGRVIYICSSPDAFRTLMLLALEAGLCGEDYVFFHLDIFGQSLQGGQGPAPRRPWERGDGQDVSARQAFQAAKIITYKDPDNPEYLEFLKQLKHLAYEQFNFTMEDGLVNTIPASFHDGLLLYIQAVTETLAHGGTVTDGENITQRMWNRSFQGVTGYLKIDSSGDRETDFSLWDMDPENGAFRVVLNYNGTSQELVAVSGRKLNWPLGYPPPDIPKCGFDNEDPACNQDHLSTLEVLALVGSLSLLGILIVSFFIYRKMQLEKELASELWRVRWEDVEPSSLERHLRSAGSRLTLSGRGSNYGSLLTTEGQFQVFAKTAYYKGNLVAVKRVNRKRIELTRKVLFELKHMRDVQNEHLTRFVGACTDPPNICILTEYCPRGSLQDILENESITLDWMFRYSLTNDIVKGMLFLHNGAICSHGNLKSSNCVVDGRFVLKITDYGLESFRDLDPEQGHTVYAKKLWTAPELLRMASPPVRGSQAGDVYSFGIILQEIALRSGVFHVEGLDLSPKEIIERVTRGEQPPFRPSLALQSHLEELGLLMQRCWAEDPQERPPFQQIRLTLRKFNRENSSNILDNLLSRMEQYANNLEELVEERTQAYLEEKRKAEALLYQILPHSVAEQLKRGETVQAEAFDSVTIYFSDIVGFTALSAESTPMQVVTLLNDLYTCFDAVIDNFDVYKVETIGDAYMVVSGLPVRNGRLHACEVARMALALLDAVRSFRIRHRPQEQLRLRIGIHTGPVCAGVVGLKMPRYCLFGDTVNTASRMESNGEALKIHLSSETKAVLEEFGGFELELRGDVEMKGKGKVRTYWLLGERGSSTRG

Q: For `C1CCC(COCCc2noc(C3CNC3)n2)C1`, which Potency is on record?
A: The Potency was 21.7 µM (active).

Q: `Cc1noc(C)c1-c1cc(-c2ccccc2Oc2ccccc2)cn2cncc12` was tested. Which Potency did it give?
A: The Potency was 19.8 µM (active).

Q: How did the Potency turn out when `Cc1cccc(C(=O)N2CCC(Oc3ccc(-c4noc(C(C)C)n4)cc3)C2)c1` (centres undefined) was run?
A: The Potency was 27.3 µM (active).

Q: With `CC(C)(C)c1csc(NC(=O)c2ccc3c(c2)OCCN(C2CCC2)C3)n1` as the molecule, how does the Potency read?
A: Its Potency is 35.3 µM (active).

Q: How did the Potency turn out when `COc1ccc(C2Cn3nnc(C(=O)N4CCN(C(=O)c5cccc(Cl)c5)CC4)c3CO2)cc1` (centres undefined) was run?
A: Its Potency is 13.7 µM (active).

Q: `O=C1c2cnc(-c3ccc(Cl)cc3)nc2OCCN1Cc1ccccc1` was tested. Which Potency did it give?
A: The Potency was 35.3 µM (active).

Q: With `Cc1ccc(OCc2nc(C3CCN(C(=O)CCc4nc5ccc(Cl)cc5[nH]4)CC3)no2)cc1` as the molecule, how does the Potency read?
A: The Potency was 24.3 µM (active).

Q: Which Potency does the source give for `Cc1nn2c(c1-c1ccccc1-c1ccccc1)N(CC1CC1)CCC2` here?
A: Its Potency is 2.8 µM (active).

Q: For `O=C(c1ccc2cc[nH]c2c1)N1CCC2(CC1)N=C(c1ccc(Cl)cc1)NO2`, which Potency is on record?
A: The Potency was 19.3 µM (active).

Q: `CC1=NS(=O)(=O)N(C)C=C1C(=O)OCc1nc(-c2ccc(C)cc2)no1` was tested. Which Potency did it give?
A: The Potency was 10.9 µM (active).

Q: With `COc1ccc(-c2noc(CC3CCN(C(=O)CC4CCCCC4)CC3)n2)cc1` as the molecule, how does the Potency read?
A: The Potency was 10.9 µM (active).

Q: Which Potency does the source give for `O=C1NCN(Cc2ccc(Cl)cc2)C12CCN(Cc1ccccc1)CC2` here?
A: Its Potency is 15.3 µM (active).

Q: `COc1ccc(-c2noc(CC3CCN(C(=O)Cc4ccccc4)CC3)n2)cc1` was tested. Which Potency did it give?
A: Its Potency is 24.3 µM (active).

Q: With `COc1ccc(OCC2(C)COc3ccc(C(=O)Nc4cccnc4)cc3N2)cc1` (centres undefined) as the molecule, how does the Potency read?
A: The Potency was 35.3 µM (active).

Q: How did the Potency turn out when `COc1cccc(CNC(=O)Cn2c(N(C)Cc3ccccc3)nc(C)cc2=O)c1OC` was run?
A: Its Potency is 24.3 µM (active).

Q: With `COc1ccc(CC(=O)N2CCC(Cc3nc(-c4ccccc4)no3)CC2)cc1OC` as the molecule, how does the Potency read?
A: Its Potency is 12.2 µM (active).

Q: With `COc1ccc(-c2noc(CC3CCN(C(=O)Cc4ccc(C)cc4)CC3)n2)cc1` as the molecule, how does the Potency read?
A: Its Potency is 27.3 µM (active).

Q: Which Potency does the source give for `N#Cc1cccc(CN2CCC(C3=NC(O)c4cc(F)ccc4N3)CC2)c1` (centres undefined) here?
A: The Potency was 15.3 µM (active).

Q: For `COc1ccc(CCNC(=O)c2noc(-c3ccc(C)cc3)n2)cc1OC`, which Potency is on record?
A: Its Potency is 24.3 µM (active).

Q: `O=C(c1ccc(F)cc1F)N1CCN(c2cc(-c3ccc(Cl)cc3)[nH]n2)CC1` was tested. Which Potency did it give?
A: Its Potency is 17.2 µM (active).

Q: For `O=[S+]1([O-])NCC2(CCCN(Cc3ccc(C(F)(F)F)cc3)C2)Oc2ncccc21` (centres undefined), which Potency is on record?
A: Its Potency is 24.3 µM (active).

Q: For `COc1ccc(C2Cn3nnc(C(=O)N4CCN(C(=O)c5ccc(C)cc5C)CC4)c3CO2)cc1` (centres undefined), which Potency is on record?
A: The Potency was 24.3 µM (active).

Q: How did the Potency turn out when `CN(Cc1csc(-c2ccccc2)n1)c1cc(C2CC(O)C2)nc(N)n1` (centres undefined) was run?
A: The Potency was 2.43 µM (active).

Q: `COc1cccc(-c2noc(CC3CCN(C(=O)c4ccc(F)cc4)CC3)n2)c1` was tested. Which Potency did it give?
A: The Potency was 6.11 µM (active).

Q: With `CCN(CCCNC(=O)c1nnn2cc(-c3ccccc3)[nH]c(=O)c12)c1ccccc1` as the molecule, how does the “activity change, negative = inhibition” value read?
A: The value was -27.6%.

Q: Which Potency does the source give for `COc1ccc(S(=O)(=O)N2CCc3c(C(=O)NCCc4ccccn4)cccc32)cc1` here?
A: The Potency was 24.3 µM (active).

Q: Which Potency does the source give for `O=C(c1ccc(Cl)cc1)N1CCCC(n2cc(-c3nc(-c4ccccc4)no3)nn2)C1` (centres undefined) here?
A: Its Potency is 19.3 µM (active).

Q: `Cc1c[nH]c(CN2CCCC(CCc3ccc(F)cc3F)C2)c(C)c1=O` (centres undefined) was tested. Which Potency did it give?
A: Its Potency is 3.43 µM (active).

Q: How did the Potency turn out when `O=C(NCC1CC1)c1nc2c(o1)CCN(Cc1cccc(F)c1F)CC2` was run?
A: Its Potency is 28 µM (active).

Q: How did the Potency turn out when `O=C(c1ccc(F)cc1Cl)N1CCC(n2cc(-c3nc(-c4ccccc4)no3)nn2)C1` (centres undefined) was run?
A: The Potency was 4.32 µM (active).

Q: For `Cc1cc(CNC(=O)c2ccc(-c3ccccc3Cl)o2)n(C)n1`, which Potency is on record?
A: Its Potency is 24.3 µM (active).

Q: For `O=c1[nH]c(C2CCCN(Cc3ccccn3)C2)nn1-c1ccc(Cl)cc1` (centres undefined), which Potency is on record?
A: Its Potency is 6.85 µM (active).

Q: `O=C(c1ccccc1)N1CCNc2cnc(Nc3cccc(C(F)(F)F)c3)nc2C1` was tested. Which Potency did it give?
A: The Potency was 31.4 µM (active).

Q: For `CC(C)c1cc(C(=O)N2CCC(n3cc(-c4ccccn4)nn3)CC2)n(C)n1`, which Potency is on record?
A: Its Potency is 13.7 µM (active).
